The campaign covered roughly 5,500 compounds. About 2,000 (36%) were called active. Roughly 18% stayed inconclusive and do not appear here. No stated cut-off is given here; in the data, active means normalized growth mostly below about 0.91 (no sharp cut-off); inconclusive means no clear call, values can overlap the other calls; inactive means mostly above about 0.92. Some of the results follow.
Test: chemical genetic growth profiling, strain panel (AID 1159580);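 further: tested at 20 µM; growth read once vehicle control cultures reached saturation at 30 °C; 1 = growth at the plate median or of vehicle wells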
Details: growth OD

Measured: normalized growth

Oc1ccc(Cl)cc1
inactive: S. cerevisiae deletion strains, locus YJR075W, strain HOC1, stronger effect = lower value 0.993 | S. cerevisiae deletion strains, locus YKL009W, strain mrt4, stronger effect = lower value 0.972 | S. cerevisiae deletion strains, locus YKL068W, stronger effect = lower value 0.985 | S. cerevisiae deletion strains, locus YKL085W, strain MDH1 (second series), stronger effect = lower value 0.978 | S. cerevisiae deletion strains, locus YKL085W, strain MDH1, stronger effect = lower value 0.978 | S. cerevisiae deletion strains, locus YKL160W, strain elf1, stronger effect = lower value 1.03 | S. cerevisiae deletion strains, locus YKL190W, strain CNB1, stronger effect = lower value 0.993 | S. cerevisiae deletion strains, locus YKR001C, strain vps1, stronger effect = lower value 0.996 | S. cerevisiae deletion strains, locus YKR026C, strain gcn3, stronger effect = lower value 1.02 | S. cerevisiae deletion strains, locus YKR091W, strain srl3, stronger effect = lower value 1.01 | S. cerevisiae deletion strains, locus YLL001W, strain dnm1, stronger effect = lower value 1.02 | S. cerevisiae deletion strains, locus YLL026W, stronger effect = lower value 1.02 | S. cerevisiae deletion strains, locus YLL041C, strain sdh2, stronger effect = lower value 1.01 | S. cerevisiae deletion strains, locus YLR027C, strain aat2, stronger effect = lower value 0.999 | S. cerevisiae deletion strains, locus YLR039C, strain RIC1, stronger effect = lower value 0.983 | S. cerevisiae deletion strains, locus YLR058C, strain SHM2, stronger effect = lower value 0.989 | S. cerevisiae deletion strains, locus YLR102C, strain apc9, stronger effect = lower value 0.976 | S. cerevisiae deletion strains, locus YLR113W, strain HOG1, stronger effect = lower value 1 | S. cerevisiae deletion strains, locus YLR221C, strain rsa3, stronger effect = lower value 1.01 | S. cerevisiae deletion strains, locus YLR258W, strain gsy2, stronger effect = lower value 1 | S. cerevisiae deletion strains, locus YLR262C, strain YPT6 (second series), stronger effect = lower value 1.02 | S. cerevisiae deletion strains, locus YLR262C, strain YPT6, stronger effect = lower value 0.986 | S. cerevisiae deletion strains, locus YLR268W, strain sec22, stronger effect = lower value 0.93 | S. cerevisiae deletion strains, locus YLR320W, strain mms22, stronger effect = lower value 1.03 | S. cerevisiae deletion strains, locus YLR330W, strain CHS5, stronger effect = lower value 0.99 | S. cerevisiae deletion strains, locus YLR342W, strain FKS1 (second series), stronger effect = lower value 0.995 | S. cerevisiae deletion strains, locus YLR342W, strain FKS1, stronger effect = lower value 1.01 | S. cerevisiae deletion strains, locus YLR357W, strain rsc2, stronger effect = lower value 1.04 | S. cerevisiae deletion strains, locus YLR370C, strain arc18, stronger effect = lower value 1.01 | S. cerevisiae deletion strains, locus YLR371W, strain rom2, stronger effect = lower value 0.962 | S. cerevisiae deletion strains, locus YLR384C, strain iki3, stronger effect = lower value 1.01 | S. cerevisiae deletion strains, locus YLR418C, strain cdc73, stronger effect = lower value 0.986 | S. cerevisiae deletion strains, locus YML016C, strain PPZ1, stronger effect = lower value 0.99 | S. cerevisiae deletion strains, locus YML032C, strain rad52, stronger effect = lower value 0.963 | S. cerevisiae deletion strains, locus YML120C, strain ndi1, stronger effect = lower value 1.01 | S. cerevisiae deletion strains, locus YML124C, strain tub3, stronger effect = lower value 0.975 | S. cerevisiae deletion strains, locus YMR058W, strain fet3, stronger effect = lower value 1.01 | S. cerevisiae deletion strains, locus YMR078C, strain ctf18, stronger effect = lower value 0.968 | S. cerevisiae deletion strains, locus YMR125W, strain sto1, stronger effect = lower value 1.01 | S. cerevisiae deletion strains, locus YMR129W, stronger effect = lower value 1.01 | S. cerevisiae deletion strains, locus YMR205C, strain PFK2, stronger effect = lower value 1.03 | S. cerevisiae deletion strains, locus YMR223W, strain ubp8, stronger effect = lower value 1 | S. cerevisiae deletion strains, locus YMR231W, strain pep5, stronger effect = lower value 1.01 | S. cerevisiae deletion strains, locus YMR307W, strain GAS1, stronger effect = lower value 1 | S. cerevisiae deletion strains, locus YNL067W, strain RPL9B, stronger effect = lower value 0.996 | S. cerevisiae deletion strains, locus YNL071W, strain lat1, stronger effect = lower value 1.01 | S. cerevisiae deletion strains, locus YNL128W, strain TEP1, stronger effect = lower value 0.978 | S. cerevisiae deletion strains, locus YNL153C, strain GIM3, stronger effect = lower value 1 | S. cerevisiae deletion strains, locus YNL183C, strain NPR1, stronger effect = lower value 0.941 | S. cerevisiae deletion strains, locus YNL209W, strain ssb2, stronger effect = lower value 1 | S. cerevisiae deletion strains, locus YNL233W, strain BNI4, stronger effect = lower value 0.988 | S. cerevisiae deletion strains, locus YNL248C, strain rpa49, stronger effect = lower value 1 | S. cerevisiae deletion strains, locus YNL250W, strain rad50, stronger effect = lower value 0.97 | S. cerevisiae deletion strains, locus YNL271C, strain bni1, stronger effect = lower value 0.975 | S. cerevisiae deletion strains, locus YNL298W, strain CLA4, stronger effect = lower value 0.971 | S. cerevisiae deletion strains, locus YNL307C, strain MCK1, stronger effect = lower value 0.968 | S. cerevisiae deletion strains, locus YNL322C, strain KRE1 (second series), stronger effect = lower value 1.02 | S. cerevisiae deletion strains, locus YNL322C, strain KRE1, stronger effect = lower value 0.992 | S. cerevisiae deletion strains, locus YNR049C, strain mso1, stronger effect = lower value 1.01 | S. cerevisiae deletion strains, locus YNR052C, strain pop2, stronger effect = lower value 0.973 | S. cerevisiae deletion strains, locus YOL006C, strain TOP1, stronger effect = lower value 1.03 | S. cerevisiae deletion strains, locus YOL012C, strain htz1 0.904 | S. cerevisiae deletion strains, locus YOL147C, strain pex11, stronger effect = lower value 0.986 | S. cerevisiae deletion strains, locus YOR001W, strain rrp6, stronger effect = lower value 0.972 | S. cerevisiae deletion strains, locus YOR061W, strain CKA2, stronger effect = lower value 0.98 | S. cerevisiae deletion strains, locus YOR069W, strain VPS5, stronger effect = lower value 0.989 | S. cerevisiae deletion strains, locus YOR070C, strain gyp1, stronger effect = lower value 1 | S. cerevisiae deletion strains, locus YOR080W, strain dia2, stronger effect = lower value 1.01 | S. cerevisiae deletion strains, locus YOR083W, strain WHI5, stronger effect = lower value 1.02 | S. cerevisiae deletion strains, locus YOR106W, strain vam3, stronger effect = lower value 1.02 | S. cerevisiae deletion strains, locus YOR136W, strain idh2, stronger effect = lower value 0.98 | S. cerevisiae deletion strains, locus YOR144C, strain elg1, stronger effect = lower value 0.978 | S. cerevisiae deletion strains, locus YOR184W, strain ser1, stronger effect = lower value 0.961 | S. cerevisiae deletion strains, locus YOR231W, strain MKK1, stronger effect = lower value 0.979 | S. cerevisiae deletion strains, locus YOR265W, strain rbl2, stronger effect = lower value 1.02 | S. cerevisiae deletion strains, locus YOR270C, strain vph1, stronger effect = lower value 1.02 | S. cerevisiae deletion strains, locus YOR290C, strain snf2, stronger effect = lower value 0.999 | S. cerevisiae deletion strains, locus YOR316C, strain cot1, stronger effect = lower value 0.974 | S. cerevisiae deletion strains, locus YPL051W, strain arl3, stronger effect = lower value 1.01 | S. cerevisiae deletion strains, locus YPL078C, strain atp4, stronger effect = lower value 1.01 | S. cerevisiae deletion strains, locus YPL106C, strain sse1, stronger effect = lower value 1.04 | S. cerevisiae deletion strains, locus YPL240C, strain hsp82, stronger effect = lower value 1.01 | S. cerevisiae deletion strains, locus YPL241C, strain CIN2, stronger effect = lower value 0.997 | S. cerevisiae deletion strains, locus YPL256C, strain CLN2, stronger effect = lower value 0.978 | S. cerevisiae deletion strains, locus YPR119W, strain clb2, stronger effect = lower value 0.98 | S. cerevisiae deletion strains, locus YPR141C, strain kar3, stronger effect = lower value 0.976 | S. cerevisiae deletion strains, locus YPR163C, strain tif3, stronger effect = lower value 0.983 | S. cerevisiae deletion strains, locus YPR167C, strain met16, stronger effect = lower value 0.974 | S. cerevisiae deletion strains, strain wtn01, stronger effect = lower value 0.971 | S. cerevisiae strains, strain wild type, stronger effect = lower value 0.995

— PubChem BioAssay AID1159580 (chemical genetic matrix, 2015)
